Screening results (PubChem BioAssay)
Hits are enriched below; roughly 21% of the tested compounds scored in any of these assays.
CHX counter: counter-screen for Shiga toxin inhibitors: cycloheximide protein synthesis inhibition; 12% of 300,000 active; max response, %; cell reporter, cycloheximide protein synthesis inhibition counterscreen; in the data active = max response mostly above about 13%, no sharp cut-off; inactive = mostly below about 14%; note: read at 38.3 µM for the half of the compounds with a filed dose
Shiga toxin inh: Shiga toxin inhibition; Vero cells, Shiga toxin protein synthesis inhibition reporter; inhibition, % at 38.7 µM; 9.2% of 290,000 active; AID 2315; in the data active = inhibition mostly above about 28%, no sharp cut-off; inactive = mostly below about 43%
Pf growth 48h: inhibits P. falciparum growth in the first generation, 48 h. P. falciparum luciferase growth in erythrocytes, 48 h. 5.9% of 310,000 active. Potency, µM (series often up to 28.7 µM), actives largely listed as inhibitors. AID 504832
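Luciferase-expressing P. falciparum in infected erythrocytes (2% hematocrit, 0.1% parasitemia final) in RPMI 1640/0.5% Albumax were exposed to compound for 48 hours at 37 C, 5% CO2; growth read as luminescence.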
Pf growth 96h: P. falciparum growth inhibition at 96 hour, primary screen for plastid delayed-death inhibitors; P. falciparum luciferase reporter growth, 96 h; Potency, µM (top dose mostly 28.7 µM), hits mostly inhibitors; 6.9% of 320,000 active; AID 504834
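Plates of compound plus infected erythrocytes (2% hematocrit, 0.05% parasitemia final) incubate 96 hours, 37 C, 5% CO2. Detection reagent added; reduced luminescence from the parasites' luciferase reporter flags inhibition.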
HCV inhibitor: blocks hepatitis C virus. Huh7.5.1 HCVcc-Cre infection, luciferase reporter, 44 h. Potency, µM (highest dose often 41.8 µM), most hits filed as inhibitors. 3.4% of 340,000 active
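Infectious HCV cell culture screen: compound-treated cells (1,000/well, pre-plated 4 h) are infected with HCVcc-Cre at roughly 0.5 moi and grown 44 h. Infection is quantified by luciferase signal after 15 min substrate incubation at room temperature.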
HCMV antiviral: blocks human cytomegalovirus replication. AID 1259415. 4.5% of 410,000 active. HFF cells, HCMV-luciferase reporter, 72 h; hits give low values. activity change, negative = inhibition, % at 57.5 µM; in the data active = activity change below about -60%; inconclusive = no clear call, values can overlap the other calls; inactive = above about -39%
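After 16 h attachment at 37C, HFF cells received test compound and HCMV-luciferase (1 PFU/cell); reporter luminescence read 72 h later, data normalized against buffer-only and known inhibitor Salinomycin.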
A number is an active result; – = inactive; ? = inconclusive; · = no result shown; + = active, no number; [ ] = another dose, or the depositor's remark. Unless noted, calls come from the whole dose curve; as a rule, active = well fitted inhibition curve with a large enough effect; inconclusive = small, poorly fitted or top-dose-only effect, or another doubt; inactive = no such curve, though single readings can be large or run the other way.

SMILES	CHX counter	Shiga toxin inh	Pf growth 48h	Pf growth 96h	HCV inhibitor	HCMV antiviral
CC(=O)Nc1ccc(C(=O)CSc2nnc(-c3ccccc3F)n2CCc2ccccc2)cc1	·	·	·	·	–	–
CC(=O)Oc1cc(C(=O)OCC(=O)N2CCc3ccccc3C2)cc(OC(C)=O)c1OC(C)=O	·	·	·	·	–	–
NNC(=O)CN1C(c2ccc(Br)cc2)=Nc2ccc(Br)cc2C1c1ccccc1 (stereo not drawn)	–	–	10µM	?	?	–
c1ccc2c(c1)CC/C2=N/Nc1nc2ccccc2[nH]1	47	119	2.6µM	?	?	-112
COc1ccccc1CCNC(=O)C1(c2cccs2)CCOCC1	·	·	·	·	·	–
O=C1Nc2cc(C(=O)NCCCN3CCOCC3)ccc2S/C1=C/c1ccccc1F	–	–	?	?	8.91µM	–
CCCCCC(C)NC(=S)NC(=O)c1cc(S(=O)(=O)N2CCOCC2)ccc1C (stereo not drawn)	–	–	?	11.7µM	?	-62.5
O=C(Cn1cccc1C(=O)c1ccccc1)NCc1ccccn1	–	–	–	–	–	–
N#C/C(=C\c1ccccc1C(F)(F)F)C(=O)Nc1ccccc1	17	–	–	–	–	–
CCN(c1ccc(OC)cc1)S(=O)(=O)c1cc(-c2cc(C)no2)ccc1OC	–	–	?	?	?	–
O=P1(c2ccccc2)Nc2ccccc2N1c1ccccc1 (stereo not drawn)	·	·	·	·	–	-64
NC1=NC[C@@H](Cc2ccc(O)cc2)N1CCc1cc(C(F)(F)F)cc(C(F)(F)F)c1	–	–	5.9µM	3.3µM	–	–
COc1ccc(N2CCN(C(=O)C(=O)c3cn(CC(=O)N4CCCCCC4)c4ccccc34)CC2)cc1	–	–	?	10µM	?	–
O=C1CC2(CCN(C(=O)c3cccc(Cl)c3)CC2)Oc2ccccc21	·	·	?	?	–	-98.9
Cc1cccc(OCc2nc3ccccc3n2C)c1	37	29	–	–	–	–
OCC1OC(n2ccc3c2ncn2ncnc32)C(O)C1O (stereo not drawn)	·	·	·	·	·	-95
NNC(=O)c1ccc(Cn2cc(Cl)cn2)cc1	–	–	–	?	–	–
Cc1nnc(-c2ccccc2)c(=O)n1/N=C/c1c(O)ccc2ccccc12	–	–	?	4.1µM	?	-99
Cc1cc(N/N=C/c2cccc(Cl)c2)nc(-n2nc(C)cc2C)n1	–	–	1.2µM	?	18µM	-87
Cc1occc1C(=O)Nc1sc2c(c1C(N)=O)CCCCC2	29.1	61.6	–	–	?	–
CC(C)C(=O)O/N=C1\CCS(=O)(=O)c2sccc21	–	–	–	–	–	–
N#Cc1cc2c(=O)n3ccccc3nc2n(Cc2ccco2)c1=NC(=O)c1ccco1	–	–	?	11.7µM	–	–
Cc1ccc(NC(=O)c2cnn3c(C(F)F)cc(-c4ccccc4)nc23)c(C)c1	·	·	·	·	·	–
COc1ccc(NC2=C(Cl)C(=O)N(CCc3ccccc3)C2=O)c(OC)c1	73.0	58.7	–	–	–	–
CCOC(=O)[C@]12Cc3cc(C)ccc3[C@H]1N(C(C)C)C(=O)c1ccccc12	·	·	·	·	·	-98
SMILES	CHX counter	Shiga toxin inh	Pf growth 48h	Pf growth 96h	HCV inhibitor	HCMV antiviral
O=C(NCc1ccccc1)c1sc(=S)n2c1[nH]c(=O)c1ccccc12	–	–	–	13.1µM	–	–
CC(C)c1ccc2c(c1)CCC1C(C)(CN)CCCC21C (stereo not drawn)	–	–	?	10.4µM	?	–
COc1ccc(Nc2nnc(SCC(=O)/C=C3/N(C)c4ccccc4C3(C)C)s2)cc1	–	–	9.3µM	7.4µM	?	-74
O=C(Nc1cc2c3c(c1)CC(=O)N3CCC2)C1CCCCC1	·	·	–	–	–	–
Cc1cccc2[nH]c(CN(C)Cc3nc(CC4CC4)no3)nc12	–	–	–	–	–	–
CCOc1cc2[nH]c(=S)n(C(C)C)c(=O)c2cc1OCC	–	–	·	8.3µM	?	–
COc1cc(-c2nc(-c3cccnc3)no2)cc(OC)c1OC	–	–	–	–	–	–
c1ccc(-c2csc(N3CCN(c4ccccn4)CC3)n2)cc1	31	78	–	·	–	–
O=C1C=C(N2CCOCC2)C2(CCCCC2)O1	27.6	–	?	–	–	–
CC1=C(C(=O)Nc2ccc(C)cc2C)C(C(C)C)n2nc(SCc3ccccc3Cl)nc2N1 (stereo not drawn)	·	·	·	·	·	–
O=C(Cc1ccccc1)N/N=C/c1ccc(-c2ccc([N+](=O)[O-])cc2)o1	–	–	–	–	–	-61
CCOc1cccc(CN2CCCC(N3CCN(c4cccc(Cl)c4)CC3)C2)c1O (stereo not drawn)	–	–	?	3.7µM	–	–
CCN(Cc1ccc(OC)c(COC)c1)CC1CCCN(CCc2cccc(F)c2)C1 (stereo not drawn)	–	–	10.4µM	?	12.6µM	–
CCOC(=O)c1ccc(NC(=O)c2ccc3c(c2)OCO3)cc1	19.3	–	–	·	?	–
Cc1cccc(-c2cc(C(=O)Nc3ccc4c(c3)OCCO4)c3ccccc3n2)c1	32	96	?	12µM	?	–
CCn1c(=O)c2sccc2n2c(CCCC(=O)NC3CCN(Cc4ccccc4)CC3)nnc12	–	–	–	13µM	–	–
N#Cc1c(N)nc2c(c1N)CC(CO)O2 (stereo not drawn)	–	–	–	–	–	–
Cc1ccc2onc(CNC(=O)NCc3ccccc3)c2c1	·	·	·	·	·	–
FC(F)(F)c1cnc(N2CCCN(C(=S)Nc3ccccc3)CC2)c(Cl)c1	–	–	1.65µM	1.85µM	?	-84.9
O=C(NC(=S)Nc1ccc(F)c([N+](=O)[O-])c1)c1ccccc1F	23	37	–	–	–	–
Cc1cccc(NS(=O)(=O)c2cccc(C(=O)NCc3ccccc3CN3CCOCC3)c2)c1	·	·	?	?	?	–
CCOC(=O)C1(Cc2ccccc2C(F)(F)F)CCN(C2CCN(C(C)=O)CC2)CC1	–	–	9.28µM	?	–	–
CCOc1ccc(-c2cc3c(=O)n(CC(=O)NCc4ccc(C)cc4)ccn3n2)cc1	·	·	·	·	·	–
CC(=O)Nc1cc(C(=O)N(C)Cc2ccccc2)ccc1S(=O)(=O)c1ccc(C)cc1	–	–	–[0.00184 µM]	–	–	–
CCn1ccnc1CN(C)C(=O)c1cc(COc2c(F)cccc2F)on1	–	–	–	?	–	–
O=C(N/N=C\c1cccnc1)c1ccc(Br)s1	34	–	–	–	?	·
Cc1ccc(NC(=O)/C(C#N)=N/Nc2ccc(C(=O)O)cc2)c(C)c1	–	–	–	?	–	–
Cc1nn(C)cc1/C=N/NC(=O)c1ccco1	38	82	–	–	–	–
